Assay results taken from PubChem BioAssay (NCI).
The panel holds about 79,000 compounds, 15% with a hit somewhere; the sample as a whole holds those more often. Activity calls are given as the source filed them. Cut-off read from the data, not from the text of the source: active = growth inhibition above about 70%; inactive = the rest.

What was measured:
[1] = NCI Yeast Anticancer Drug Screen. Data for the rad50 strain (AID 155);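 note: 0% = growth of vehicle-only cultures of the same strain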; settings: S. cerevisiae rad50 strain growth inhibition; at 50.0 µM; active compounds read high
Procedure, shortened: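 Inhibition values express reduced yeast growth in compound-treated cultures relative to vehicle-treated controls.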

[2] = NCI Yeast Anticancer Drug Screen. Data for the mec2-1 strain (AID 157); settings: S. cerevisiae mec2-1 strain, at 50.0 µM, active compounds read high
Procedure, shortened: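 Vehicle-treated cultures served as reference for growth inhibition of compound-exposed mec2-1 yeast.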

[3] = NCI Yeast Anticancer Drug Screen. Data for the sgs1 mgt1 strain (AID 161);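 note: 0% = growth of cultures given vehicle only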; settings: S. cerevisiae sgs1 mgt1 strain, at 50.0 µM, active compounds read high
Procedure, shortened: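 Read-out: growth inhibition vs vehicle controls. Cells: mutant yeast strain deficient in DNA damage repair.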

[4] = NCI Yeast Anticancer Drug Screen. Data for the cln2 rad14 strain (AID 165);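 note: 0% = growth equal to vehicle treated cultures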; settings: S. cerevisiae cln2 rad14 strain, at 50.0 µM, active compounds read high
Procedure, shortened: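 Each compound was tested on cln2 rad14 yeast. Inhibition of growth was calculated against vehicle-exposed controls.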

[5] = NCI Yeast Anticancer Drug Screen. Data for the bub3 strain (AID 167); settings: S. cerevisiae bub3 mutant strain, at 50.0 µM, active compounds read high
Procedure, shortened: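 Steps: expose the mutant yeast strain to compound; grow alongside vehicle-treated cultures; measure growth; express inhibition against the vehicle cultures.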

[6] = NCI Yeast Anticancer Drug Screen. Data for the mlh1 rad18 strain (AID 175); settings: S. cerevisiae mlh1 rad18 strain growth inhibition; at 50.0 µM; active compounds read high
Procedure, shortened: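 Vehicle-treated cultures served as the reference for growth inhibition in a yeast strain carrying DNA damage repair alterations exposed to each compound.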

Measured: growth inhibition

CCN(CC)Cc1cc(C)c(O)c(N=Nc2ccc(-c3ccc(N)c(OC)c3)cc2OC)c1C
inactive: [1] -21.4% | [2] 12.7% | [3] -8.05% | [4] -2.05% | [5] -6.1% | [6] -21.4%

CC(=O)Nc1cc2c(cc1Br)-c1ccc(Br)cc1C2
inactive: [1] 32.4% | [2] 8.4% | [3] 11.8% | [4] 15.6% | [5] -2.45% | [6] 14.4%

c1ccc(Cc2nnc3n2CCC(c2ccccc2)S3)cc1 (stereo unspecified)
inactive: [1] -9.8% | [2] 1.3% | [3] -10.9% | [4] 2.4% | [5] 5.05% | [6] -0.25%

N#Cc1ccccc1NC(=O)C(=O)C(C(=O)c1ccccc1-c1ccccc1)C1OC(=O)c2ccccc21 (stereo unspecified)
inactive: [1] 24.4% | [2] 5.25% | [3] 11.7% | [4] -43% | [5] 2.25% | [6] 0.95%

Cc1ccc(-n2cc(/C(N)=N/O)c3ccccc3c2=O)cc1
inactive: [1] -29.8% | [2] -32.4% | [3] -32.8% | [4] -28.6% | [5] -22.8% | [6] -32.5%

COc1ccc(N=Nc2c(-c3ccccc3)nn(C(=O)CC(=O)Nc3ccc(OC)cc3)c2-c2ccccc2)cc1
inactive: [1] -17% | [2] -1.7% | [3] -0.8% | [4] -25.4% | [5] 11.7% | [6] -3.35%

O=C1OC2(c3ccc(O)cc3Oc3cc(O)ccc32)C2C3CCC(O3)C12 (stereo unspecified)
inactive: [1] 52.2% | [2] 38.2% | [3] 42.2% | [4] 27% | [5] 37.2% | [6] 40.4%

COC1OC(CO)C(OC(=O)Nc2ccccc2)C(OC(=O)Nc2ccccc2)C1O (stereo unspecified)
inactive: [1] -16.9% | [2] -10.7% | [3] -1.4% | [4] -38.1% | [5] 2.7% | [6] -8.15%

Cc1cccc(-n2c(CC#N)n[nH]c2=S)c1
inactive: [1] 21% | [2] -21.8% | [3] -0.4% | [4] 3.15% | [5] 5.2% | [6] 5.45%

CCOC(=O)c1c(Nc2ccc(OC)cc2)n[nH]c1C
inactive: [1] -7.85% | [2] -34.3% | [3] 15.6% | [4] 9.6% | [5] 8.65% | [6] -8.65%

O=C(O)c1c(Br)c(Br)c(Br)c(Br)c1C(=O)Nc1cccc2c(O)cccc12
inactive: [1] 42.4% | [2] 24.9% | [3] 25.2% | [4] 14.4% | [5] 24.3% | [6] 44.9%

O=C(O)c1cscn1.O=C(O)c1cscn1.[I][Pt][I]
inactive: [1] 5.75% | [2] 3.55% | [3] 13.9% | [4] -17.1% | [5] 0.9% | [6] 48%

N#CC1C(=O)NC(=S)NC1c1ccc2c(c1)CCC2 (stereo unspecified)
inactive: [1] -12.9% | [2] -6.7% | [3] -22.9% | [4] -18.8% | [5] -7.15% | [6] 4.1%

Cc1cc(C)nc(NS(=O)(=O)c2ccc(NC(=O)C(Cl)(Cl)Cl)cc2)n1
inactive: [1] -34% | [2] -24.6% | [3] -35.4% | [4] -13% | [5] -42% | [6] -39.8%

c1ccc(-c2nc(-c3ccccc3)n3nc4c(c3c2-c2ccccc2)CCCCCC4)cc1
inactive: [1] -6.65% | [2] 5.65% | [3] -19.6% | [4] -8.55% | [5] -0.35% | [6] 0.2%

CCCCCCCCCCCCCCCc1c(NC(C)(CC)[P+](=O)O)c(=O)n(C)n1C (stereo unspecified)
inactive: [1] -41.5% | [2] -32.5% | [3] -7.45% | [4] -29.9% | [5] -12.2% | [6] -18.8%

N#CC/C(C#N)=C/OC(=O)c1ccc(Cl)cc1
inactive: [1] 12.2% | [2] -4.5% | [3] -13.3% | [4] -33.5% | [5] -17.9% | [6] -7.15%

CC(=O)NC(=O)CC(=O)c1ccccc1
inactive: [1] -2.2% | [2] -12.8% | [3] -13.4% | [4] 13.9% | [5] -4.7% | [6] -18.3%

COc1cc2c(cc1OC)C(O)C(O)(CO)C(C(=O)O)C2c1cc(OC)c(OC)c(OC)c1 (stereo unspecified)
inactive: [1] 24.4% | [2] -10.3% | [3] 12.1% | [4] 18.2% | [5] 25.1% | [6] 22.7%

C1CCC2(CCC34CCCCC3CCCC4)CCCCC2C1 (stereo unspecified)
active: [1] 99.5% | [2] 99.7% | [3] 99.5% | [4] 99.3% | [5] 99.5% | [6] 98.2%

COc1ccc2oc(=N)c(C(=O)NCc3ccccc3)cc2c1
inactive: [1] -4% | [2] -0.85% | [3] -19.1% | [4] -6.35% | [5] -34.1% | [6] -24.6%

C[n+]1cccc(/C=C/C(=O)Nc2ccccc2)c1
inactive: [1] 5.8% | [2] 7% | [3] -24.1% | [4] 5.95% | [5] 12.1% | [6] 19.4%

CCNC(=O)C1C2C=CC(C2)C1C(=O)NCC (stereo unspecified)
inactive: [1] 2.9% | [2] -9.6% | [3] -9.15% | [4] -46% | [5] -5.3% | [6] 0.05%

CC(C)NC(=O)OCc1c(COC(=O)NC(C)C)c(Sc2ccccc2)n2c1CCC2
inactive: [1] 6.6% | [2] -17.1% | [3] 1.85% | [4] -27.6% | [5] 9.1% | [6] 16.2%

O=c1c2cc(Cl)ccc2on1CN1CCOCC1
inactive: [1] 3.4% | [2] 11.4% | [3] 17% | [4] -3.9% | [5] 5.4% | [6] 5.8%

O=c1c2cc([N+](=O)[O-])ccc2n2n1CCCC2
inactive: [1] 15.1% | [2] 9.45% | [3] -13.8% | [4] 16.9% | [5] -16% | [6] -10.4%

C=CCOC(=O)OC(C)C(=O)OCC=C (stereo unspecified)
inactive: [1] 27% | [2] 13.1% | [3] 15.4% | [4] 7.55% | [5] -2.25% | [6] -2.5%

O=C(CNc1ccccc1)c1ccc(O)c(C(=O)O)c1 (tested in a mixture with another compound)
inactive: [1] -8.5% | [2] -12.3% | [3] -11.3% | [4] -5.35% | [5] -0.7% | [6] 0.95%

Cc1ccc2c(c1)nc(-c1ccccn1)n2CCc1ccncc1
inactive: [1] 62.5% | [2] 34.1% | [6] 53.8%
active: [3] 77% | [4] 90.3% | [5] 92.7%

O=C1C(N=Nc2ccc(Br)cc2)Sc2nc3ccccc3n21 (stereo unspecified)
inactive: [1] 8.2% | [2] -12.4% | [3] 6.45% | [4] -27.4% | [5] 17.1% | [6] 10.3%

Cc1ccc(S(=O)(=O)C(=S)N(C)N(C)C)cc1
inactive: [1] 18.2% | [2] 25.4% | [3] 36.4% | [4] -12.9% | [5] 25.4%
active: [6] 88%

O=C(Nc1ccccn1)c1ccccc1
inactive: [1] 35% | [2] 19.6% | [3] 15.6% | [4] 11.6% | [5] 26.4% | [6] 31.8%

CCCC1OCC(O)C(C(O)C(=O)CN(Cc2ccccc2)Cc2ccccc2)O1 (stereo unspecified)
inactive: [1] 0.1% | [2] 1.35% | [3] 1.55% | [4] -9.5% | [5] -3.8% | [6] 3.75%

CSC1=C(C#N)C(=O)N(c2ccc(C)cc2)C(=O)C1C#N (stereo unspecified)
inactive: [1] 26.1% | [2] 12.2% | [3] 31.1% | [4] 24.4% | [5] 5.5% | [6] 20.3%

COc1ccc2c(O)c(Oc3ccc(Cl)cc3)c(=O)oc2c1
inactive: [1] -4.2% | [2] -1.1% | [3] -1.45% | [4] 2.6% | [5] 7.95% | [6] 22.4%

O=C1C2CCOC2N=C2CCCN12 (stereo unspecified)
inactive: [1] -1.85% | [2] 5.55% | [3] -3.55% | [4] 1.65% | [5] -5.3% | [6] -11.1%

O=C1NC(=O)N(C(F)(F)F)C(F)(F)N1C(F)(F)F
inactive: [1] 1.25% | [2] 4.55% | [3] 3.75% | [4] 30.9% | [5] 5.8% | [6] 23.1%

c1ccc(N=C(c2ccccc2)c2ccccc2)cc1
inactive: [1] 9.25% | [2] -6.65% | [3] -6.05% | [4] -6.65% | [5] -7.65% | [6] 26.3%

Cc1ccc2c(c1)C(c1ccccc1)(c1ccccc1)OC2
inactive: [1] 8.65% | [2] 41.4% | [3] 9.45% | [4] -10.8% | [5] 10.4% | [6] 13.6%

O=C1CSC(c2c(F)cccc2Cl)N1c1nncs1 (stereo unspecified)
inactive: [1] 9.4% | [2] -2% | [3] 31.4% | [4] 13% | [5] 29.6% | [6] 10%

CC(=O)NC(c1ccccc1)c1c(O)ccc2ccccc12 (stereo unspecified)
inactive: [1] 26.6% | [2] -2.8% | [3] 10.8% | [4] -33.2% | [5] -2.5% | [6] -5.25%
